Among all 69,000 compounds or so, about 420 (0.61%) showed an effect of 50% or more. Shown is part of a subset that was picked to be rich in strong results.

In this assay the target is T1, Histidine--tRNA ligase (Leishmania infantum) (UniProt A4I591).
T1 sequence (whole entry): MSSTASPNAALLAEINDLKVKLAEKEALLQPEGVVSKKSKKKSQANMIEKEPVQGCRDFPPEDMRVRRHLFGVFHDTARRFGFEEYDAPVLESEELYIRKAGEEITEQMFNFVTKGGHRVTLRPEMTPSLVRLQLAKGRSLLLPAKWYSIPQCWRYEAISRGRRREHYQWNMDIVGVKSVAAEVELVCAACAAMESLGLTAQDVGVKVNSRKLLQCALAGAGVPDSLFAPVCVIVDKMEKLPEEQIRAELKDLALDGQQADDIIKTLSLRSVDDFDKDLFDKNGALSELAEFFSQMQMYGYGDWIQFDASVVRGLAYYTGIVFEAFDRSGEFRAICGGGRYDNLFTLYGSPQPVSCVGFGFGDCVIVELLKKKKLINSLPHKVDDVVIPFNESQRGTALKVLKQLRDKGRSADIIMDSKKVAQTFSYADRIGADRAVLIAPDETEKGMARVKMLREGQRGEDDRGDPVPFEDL
Put plainly: Leishmania infantum Histidine tRNA synthetase (LdHisRS). The format is functional. Conditions: 30 µM. More on the design: scale not given: in the data most compounds retested in dose-response had high values.
With `O=C1[C@H]2CN(S(=O)(=O)c3cccs3)C[C@H]2CN1CC1CC1`, the Percent Effect amounted to 21.4%.

Take `Cc1nc(C)n(CC2CCCN2Cc2nc(N)c3ccccc3n2)n1` (centres undefined): the Percent Effect stood at 36.5%.

As to `NC[C@H]1CC[C@H](C(NC(=O)c2cccc(F)c2)c2ccccn2)CC1` (some centres undefined), the Percent Effect was 60%.

On to `O=C(NCCNc1cncc(Br)c1)c1ccc(O)cc1`, for which the Percent Effect is 42.5%.

Turning to `O=C(Cc1csc(-c2ccco2)n1)N1CCN(c2cnccn2)CC1`, the Percent Effect came to 56.8%.

For the molecule `O=C(CCNCc1cccc(O)c1)N1CCc2sccc2C1`, the Percent Effect is 85%.

For the molecule `CCN1CCO[C@@H]2CN(C(=O)c3ccc4[nH]ccc4c3)CC[C@@H]2C1`, the Percent Effect was found to be 26%.

For the molecule `CCCS(=O)(=O)N1CCO[C@H]2[C@@H](Oc3cccnc3)CC[C@@H]21`, the Percent Effect was determined as 16.4%.

As to `Cc1cc(C(=O)Nc2cccn(Cc3ccc(F)cc3)c2=O)no1`, the Percent Effect turned out to be 20.4%.

Consider `NC(=O)Cn1cc(NC(=O)N2CCC(c3ccccc3)CC2)cn1`, for which the Percent Effect worked out at 16.5%.

As to `CCn1nc2c(cc1=O)CN(Cc1cc(C)on1)CC2`, the Percent Effect turned out to be 21.2%.

For `Cn1nc2c(cc1=O)CN(Cc1nc(-c3ccccn3)no1)CC2`, the Percent Effect turned out to be 99.1%.

Turning to `c1ccc(-n2ccc(CNCC3CCCN3c3cccnn3)n2)cc1` (centres undefined), the Percent Effect was found to be 25.4%.

`Cc1nc(-c2ccc(CC(=O)N3CCN(C(=O)C(C)C)CC3)cc2)cs1`: the Percent Effect is 63.6%.

As to `Cc1nc[nH]c1CN1C[C@@H]2CC[C@H](C1)N(C(=O)CCc1cnn(C)c1)C2`, the Percent Effect stood at 16.4%.

Regarding `O=C(N1CCOCC1)[C@@]12CCO[C@@H]1CCN(C1CCCCC1)C2`, the Percent Effect was 20.5%.

Consider `Cc1cnccc1NCCNC1CCSCC1`, for which the Percent Effect came out at 17.1%.

For `COC(=O)N1C[C@H]2CC[C@@H]1CN(Cc1cscn1)C2`, the Percent Effect stood at 22.9%.

Regarding `CN(C)C(=O)CN1CC[C@H]2CN(S(C)(=O)=O)C[C@@H]2C1=O`, the Percent Effect was found to be 15.5%.

Turning to `CC(Cn1cccn1)NC(=O)C1=Cc2ccccc2OC1` (centres undefined), the Percent Effect turned out to be 16%.

`CCn1nc(C)cc1C(=O)N1CC[C@H](OC)[C@H]2CN(CC3CC3)C[C@H]21`: the Percent Effect was found to be 3.95%.

As to `CCCn1nc2c(cc1=O)CN(Cc1nc(CCOC)no1)CC2`, the Percent Effect worked out at 48.1%.

Regarding `N#Cc1ccsc1N1CCC(Sc2ncc[nH]2)C1=O` (centres undefined), the Percent Effect came to 20.4%.

As to `COc1ccccc1CN1C(=O)O[C@@H]2CN(CC3CC3)C[C@@H]21`, the Percent Effect was found to be 10%.

On to `Fc1ccc(F)c(CN2CCC(c3cc4ncccc4cn3)CC2)c1`, for which the Percent Effect was 35.2%.

Regarding `CCC(C)NC(=O)c1coc(COc2cccc(F)c2)n1` (centres undefined), the Percent Effect was 19.7%.

As to `CCn1nnc2c1C(COC)CN(Cc1cccs1)C2` (centres undefined), the Percent Effect amounted to 13.5%.

For `CN(C)C(=O)CO[C@H]1CN(Cc2nccs2)[C@@H]2COC[C@H]12`, the Percent Effect was 9.91%.

On to `COCCN1CC[C@H]2CN(Cc3ccc(C)s3)C[C@@H]2C1=O`, for which the Percent Effect is 7.69%.

Take `c1ccc(-c2noc(CNC3CCCN(c4cccnn4)C3)n2)nc1` (centres undefined): the Percent Effect amounted to 67.7%.

For the molecule `Cc1cc(CN2CCc3nn(C(C)C)c(=O)cc3C2)no1`, the Percent Effect stood at 26.9%.

`Cc1nnc(NCC(c2ccco2)N2CCCC2)c(C#N)c1C` (centres undefined): the Percent Effect was 60.3%.

On to `COc1ccc(Oc2nccc3occc23)cc1CN1CCCC1`, for which the Percent Effect turned out to be 58.1%.

For the molecule `COCc1nc(CN2CCOC(CNc3cccnn3)C2)cs1` (centres undefined), the Percent Effect amounted to 35.1%.

In the case of `Cc1nc(CN(C)C2CCN(Cc3ccc4ccccc4n3)C2)no1` (centres undefined), the Percent Effect came to 53.1%.

For the molecule `CCCN1C[C@H]2CC[C@@H]1CN(Cc1ccc(Cn3cccn3)cc1)C2`, the Percent Effect is 17.5%.

Consider `CN(C)C(=O)N1C[C@@H](C(=O)NCc2ccco2)C[C@H]2OCC[C@H]21`, for which the Percent Effect worked out at 0%.

For `Cc1ccoc1C(=O)N1CC[C@H]2[C@@H]1CCC(=O)N2c1cccnc1`, the Percent Effect was found to be 23%.

`COc1ccsc1C(=O)NCCNc1ccccc1`: the Percent Effect came out at 11.7%.

As to `Cc1ncc(CN(C)C2CCCN(c3cccnn3)C2)s1` (centres undefined), the Percent Effect was 6.74%.

For the molecule `O=C(NC1CCCC1)C1Cc2nc(-c3ccsc3)sc2N1CC1CC1` (centres undefined), the Percent Effect came out at 23.6%.

In the case of `CC1=N[C@@]2(CC[C@@H]3CN(C(=O)NC(C)C)C[C@@H]32)C(=O)N1CC1CC1`, the Percent Effect is 11.1%.

As to `Cc1ccc(N(C)[C@@H]2CC[C@@H]3CN(C(=O)CC4CCOCC4)C[C@@H]32)nn1`, the Percent Effect is 12.8%.

Consider `CN1[C@H](CN2CCCC2)C[C@@H]2CN(Cc3ccoc3)CC[C@@H]21`, for which the Percent Effect was 6.84%.

`CN1[C@H](Cn2cncn2)C[C@@H]2CN(C3CCOCC3)CC[C@@H]21`: the Percent Effect worked out at 20%.

`N#Cc1ccc(N2CCC3(CC2)CC(OCc2cccnc2)CO3)cc1` (centres undefined): the Percent Effect is 33.3%.

With `CC(C)c1ccc(C(=O)O)cc1S(=O)(=O)Nc1ccc(=O)n(C)c1`, the Percent Effect turned out to be 84.6%.

Regarding `Cc1nc2ccc(C(=O)N3CCn4c(C)nnc4C3)cc2nc1C`, the Percent Effect stood at 21%.

As for `COCc1nc2cc(NCc3scnc3C)ccc2o1`, the Percent Effect worked out at 54.5%.

Turning to `CN(CCCOc1ccccc1Cl)C(=O)CN1C[C@@H]2CC[C@H](CC1=O)N2`, the Percent Effect was 17.7%.

As for `CN(Cc1ccco1)C[C@H]1OC[C@@H]2CCN(Cc3cccnc3)C[C@@H]21`, the Percent Effect is 13.2%.

For the molecule `CCCn1nc2c(cc1=O)CN(Cc1nc(C)c3ccccc3n1)CC2`, the Percent Effect turned out to be 27.1%.

As for `COCC(=O)N1C[C@H]2CNC[C@@]2(C(=O)NCc2cc(C)n[nH]2)C1`, the Percent Effect came to 1.43%.

As to `c1coc(-c2[nH]c3ncccc3c2CN2CCCOCC2)c1`, the Percent Effect amounted to 30.4%.

Consider `COCCNc1cc(-c2ccccc2CCN)c2cc[nH]c2n1`, for which the Percent Effect was 4.84%.

For the molecule `O=S(=O)(c1cccs1)N1CC[C@H]2[C@H]1CCN2c1ncccn1`, the Percent Effect is 11.7%.

Regarding `O=C(Cn1ccc2sccc2c1=O)NCc1ccc(F)cc1`, the Percent Effect is 5.43%.

`Cc1cc(C(=O)N2C[C@@H]3CN(S(C)(=O)=O)CCO[C@@H]3C2)c(C)o1`: the Percent Effect was found to be -1.75%.

Consider `NCC1Cc2cc(-c3nccc(N4CCC(O)CC4)n3)cc(Cl)c2O1` (centres undefined), for which the Percent Effect came to 60%.

These data come from ChEMBL document CHEMBL3988442, “University of Dundee, Small-Polar-MMV Screening Library” (2021).
